# Test results published in article PMC7819943, “Rice protein-binding microarrays: a tool to detect cis-acting elements near promoter regions in rice”.
# The full ranking holds about 35,000 sequences; the median of “fluorescence intensity (a.u.)” is about 10,000, and the highest 2% start at about 52,000. The entries come from a sample that favours the highest values as a whole.
# Molecular target: T1, OsWOX13 (Oryza sativa, UniProt Q5QMM3 1-267)
# T1 sequence: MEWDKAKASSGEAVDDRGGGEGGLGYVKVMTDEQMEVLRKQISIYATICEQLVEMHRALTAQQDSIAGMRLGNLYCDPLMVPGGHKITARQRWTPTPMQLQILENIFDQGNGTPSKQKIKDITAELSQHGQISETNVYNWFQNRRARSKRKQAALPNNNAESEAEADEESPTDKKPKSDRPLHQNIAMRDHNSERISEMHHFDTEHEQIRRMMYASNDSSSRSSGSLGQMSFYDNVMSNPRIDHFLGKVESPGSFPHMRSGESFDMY
# Assay: protein-binding microarray (RPBM); PBS, 2% BSA, 51.3 ng/ul salmon testes DNA, 50 uM zinc acetate, 200 nM TF, 25 C, 1 h; high values mean tight binding
# Conditions: protein: recombinant; tags: N-terminal polyhistidine and DsRed monomer fusion (pET32a); label: CyDye5-dUTP incorporated in the synthesized complementary strand; 3' TTTTT single-stranded linker to array surface; dsDNA, one strand shown
# In short: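 A custom Agilent array was converted to double-stranded form by primer extension with Cy5-dUTP and blocked with 2% BSA. Protein at 200 nM in PBS with 2% BSA, salmon testes DNA and 50 µM zinc acetate was applied for 1 h at 25 °C, followed by washing. The proteins were polyhistidine–DsRed N-terminal fusions of transcription factors, expressed in E. coli BL21-CodonPlus and Ni–NTA-purified. The binding signal is per-feature fluorescence intensity (arbitrary units) from an Axon 4000B scanner.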
row,Sequence,binding signal
1,GTTAACTGAATATTATATCGAAGAAAACTTGCATTTCAGACGGAGTCACCTAGTGCAG,7980 fluorescence intensity (a.u.)
2,TCAATCAATTAATTAATTAATCGAATTGTGTTATATCTCTCGGAGTCACCTAGTGCAG,51000 fluorescence intensity (a.u.)
3,TGATGGATTAATATATGATTAATTAAGTATTAGCTTAAACCGGAGTCACCTAGTGCAG,13200 fluorescence intensity (a.u.)
4,ACCTTTTCCGCGTGTTGTGTCTGTTTGTTGAAGATGAATTCGGAGTCACCTAGTGCAG,3280 fluorescence intensity (a.u.)
5,TTAATTAGGTTTAATAGATTCATCTCGCAGTTTACAGGCACGGAGTCACCTAGTGCAG,18500 fluorescence intensity (a.u.)
6,TACACCTTTGACAGACAACAAAGCATTGAATCTTCTATGCCGGAGTCACCTAGTGCAG,5260 fluorescence intensity (a.u.)
7,AGTCTAATTGAGTGATTGTATACATGTTCAATGTTCATGGCGGAGTCACCTAGTGCAG,65300 fluorescence intensity (a.u.)
8,ATGATGATTGTTAGTGGATGATGATGTGTCATCTTGTTAACGGAGTCACCTAGTGCAG,38400 fluorescence intensity (a.u.)
9,GGGCCTGGTCCTGATTGGACTTCCTTATCTGTCTATCACACGGAGTCACCTAGTGCAG,10700 fluorescence intensity (a.u.)
10,GCATTTGCTAATGATGGATTAATTAGGCTTAATAGATTCGCGGAGTCACCTAGTGCAG,11800 fluorescence intensity (a.u.)
11,ATTTGTATAATTGGAACCATGCCATTCCAACACAACAAAACGGAGTCACCTAGTGCAG,6320 fluorescence intensity (a.u.)
12,CTTAATTACTATTCCCTCCGTCATACAATATAAGAGATTTCGGAGTCACCTAGTGCAG,22500 fluorescence intensity (a.u.)
13,TTTGTTAAATTTCTCAATTGATTCATAATTCTTTATTAGCCGGAGTCACCTAGTGCAG,10300 fluorescence intensity (a.u.)
14,GTTTGATTGCTTAATTAATTTCCAAATGCGCAATCATGCACGGAGTCACCTAGTGCAG,64800 fluorescence intensity (a.u.)
15,CGGCGTTAATTGTCCTTCGATCCATTATTACAGAAACACTCGGAGTCACCTAGTGCAG,15400 fluorescence intensity (a.u.)
16,TGGGCGGTTAATTTGACTTCGATGTTCAGTACCTTGTGGGCGGAGTCACCTAGTGCAG,4180 fluorescence intensity (a.u.)
17,CTGATTGGTTAGTAAGAGAATGTTGGTGGTGAAGTTGTTACGGAGTCACCTAGTGCAG,29900 fluorescence intensity (a.u.)
18,TATTGATATGATTTAAATTGTCCTTGGTCTTGGTGTATAACGGAGTCACCTAGTGCAG,40700 fluorescence intensity (a.u.)
19,AAAATTGAAATTTTCAACATTAAATTTGGATTAGATTTTGCGGAGTCACCTAGTGCAG,19200 fluorescence intensity (a.u.)

row,Sequence,binding signal
1,TGGTGGTGGCTGGCGGCGGGGAGGATGAGAACGAGAGAAGCGGAGTCACCTAGTGCAG,3920 fluorescence intensity (a.u.)
2,AATCTTTTCTTAATTCTATAATTATCCTTAACGAATTAGTCGGAGTCACCTAGTGCAG,4150 fluorescence intensity (a.u.)
3,ATCGTAATAGAATATGTCACATTCGGTTTTGGCTCAAGTTCGGAGTCACCTAGTGCAG,5710 fluorescence intensity (a.u.)
4,TCCATTAACATTTGCCATTATCGTACTGACTTTCGTACGACGGAGTCACCTAGTGCAG,3710 fluorescence intensity (a.u.)
5,ACATGACTAATCTTATTGACTTAAGAGCTGATTAGGATACCGGAGTCACCTAGTGCAG,20200 fluorescence intensity (a.u.)
6,AGATGGGAATCATTATCAATCTATCATCCTAAATATAAACCGGAGTCACCTAGTGCAG,4070 fluorescence intensity (a.u.)
7,GTTTCTAATTAACTAAATTAATTAATTAGCATGATTGGTCCGGAGTCACCTAGTGCAG,64700 fluorescence intensity (a.u.)
8,TAATATTTAAATTAAACCTATAATCAAGCAGATGATTTATCGGAGTCACCTAGTGCAG,8840 fluorescence intensity (a.u.)
9,TAATAATAATAATAATGCAAATTACCAAAATATAAGCCCACGGAGTCACCTAGTGCAG,6280 fluorescence intensity (a.u.)
10,TTCAATTGATTATGAACTGCTTGTACTCTAATCAATGGTACGGAGTCACCTAGTGCAG,55800 fluorescence intensity (a.u.)
11,GTTAATTTTGTTTAATTAATGGTGGAAGCAGCCATCATCACGGAGTCACCTAGTGCAG,38200 fluorescence intensity (a.u.)
12,TTTAAATTTTAATGATCGGTGATTTTGTGCAGGGAAAACGCGGAGTCACCTAGTGCAG,24200 fluorescence intensity (a.u.)
13,AAGAGTTTAAATTTTAAAATGATTTTATAAGTGGTTAACCCGGAGTCACCTAGTGCAG,7500 fluorescence intensity (a.u.)
14,TTATAATTAGAACTTTTATATGTGTGTTATGCACGACTTACGGAGTCACCTAGTGCAG,4050 fluorescence intensity (a.u.)
15,ATTAATTATTAATTTACTTTTGACAATTACTAATTAGCCACGGAGTCACCTAGTGCAG,56700 fluorescence intensity (a.u.)
16,AAGATTTGTCTCATAAATTAGTCGCAATATGTGTAATTAGCGGAGTCACCTAGTGCAG,7560 fluorescence intensity (a.u.)
17,CTTCTAATTTTGTTAATTGGGAAGACATCATAGAGTGGAACGGAGTCACCTAGTGCAG,65400 fluorescence intensity (a.u.)
18,CAACGCCTGTAATTGCTCCTCCTGGCATGCAAGCCTTGTCCGGAGTCACCTAGTGCAG,5050 fluorescence intensity (a.u.)
19,GTTAATTAATTAGTTAGTACTAGCAAACATTGGCTAAAGTCGGAGTCACCTAGTGCAG,55900 fluorescence intensity (a.u.)

row,Sequence,binding signal
1,TTGATTGGAAAGATTGGAAAGAATTGAATGCGAATTGGTACGGAGTCACCTAGTGCAG,34500 fluorescence intensity (a.u.)
2,ATTTTAAATTTATTATATGATGATTAATTTGGGAATGAGGCGGAGTCACCTAGTGCAG,28400 fluorescence intensity (a.u.)
3,ATTGGCTATTAGATTGGCTATAGATGAATTAGAGTTAGTACGGAGTCACCTAGTGCAG,15400 fluorescence intensity (a.u.)
4,GAAATAATTGATTGAATCCTATTCTATCCTCTAAAATTCCCGGAGTCACCTAGTGCAG,30900 fluorescence intensity (a.u.)
5,CTCCCAAGTAAATGATTTGAAATACCCGATCTAATTATTACGGAGTCACCTAGTGCAG,3180 fluorescence intensity (a.u.)
6,GGTTTATTCAATTATGAAATTTTACTCCCCTATGTACTAACGGAGTCACCTAGTGCAG,11100 fluorescence intensity (a.u.)
7,ACTGTAATTTTAATTATATTATTGTTACACTATAATTGCACGGAGTCACCTAGTGCAG,41800 fluorescence intensity (a.u.)
8,TATAAAATTGATGGTTGGAATTATAAATATTTCGATTGAACGGAGTCACCTAGTGCAG,9830 fluorescence intensity (a.u.)
9,GCTAATAGATTGCTATTGTATCTGCTCTTATGCATGATCGCGGAGTCACCTAGTGCAG,61200 fluorescence intensity (a.u.)
10,TATTAAGTCTAATTAATCCATGATTAGCCTATGTGATGCTCGGAGTCACCTAGTGCAG,15300 fluorescence intensity (a.u.)
11,GCAGCCTAGATTGACAATAGATGAATTGGAGCTAGTAGTGCGGAGTCACCTAGTGCAG,35400 fluorescence intensity (a.u.)
12,GATGAAGATTGATATTACCTGCGGCCGCCGGCGCCGCTGTCGGAGTCACCTAGTGCAG,7110 fluorescence intensity (a.u.)
13,TTCGGATTGATTGTTGAGACAAATCTCGTAGAACACGGAACGGAGTCACCTAGTGCAG,62900 fluorescence intensity (a.u.)
14,AGGAGGCGGGGCGGGGCGGCGGCGGCGGCGGCGGCGCCCGCGGAGTCACCTAGTGCAG,5340 fluorescence intensity (a.u.)
15,TAGTCTTGATTGATTGGCAGATGACAGCATAATAGCCGTACGGAGTCACCTAGTGCAG,65200 fluorescence intensity (a.u.)
16,AAATAACAAATTTGACTGTGAATATACGTATACTAGTTAGCGGAGTCACCTAGTGCAG,19300 fluorescence intensity (a.u.)
17,TAATAATTGATTAAACAGAGCAAATTTTAGCTTGCAGATACGGAGTCACCTAGTGCAG,48500 fluorescence intensity (a.u.)
18,CATGACATCGTCATTGACCGTGTCATCGTCAAGATGGATGCGGAGTCACCTAGTGCAG,4420 fluorescence intensity (a.u.)
